Experimental findings from PubChem BioAssay AID2017 (National Center for Advancing Translational Sciences (NCATS), 2009) are described below.

Each structure is given as a SMILES string. Results filed as inconclusive are left out. A number with no mark means an inactive call. The call rests on the fitted dose curve; in most records, active means well fitted curve in the direction sought with a large enough effect; inconclusive means small, poorly fitted or top-dose-only effect, or another doubt; inactive means no such curve, though single readings can be large or run the other way.

The test system of this assay is 4-diphosphocytidyl-2-C-methyl-D-erythritol kinase IspE (bacterial, species not stated). Put plainly: Confirmatory Assay for Inhibitors of Human Galactokinase (GALK): CDP-Me assay counterscreen. The note with it: ATP depletion, Kinase-Glo luminescence; series mostly up to 115 µM; activity change, negative = inhibition: at the top concentration. Put shortly: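 CMK (0.25 ug/mL) with 15 uM ATP and 30 uM CDP-ME in 20 mM HEPES pH8.0, 5 mM MgCl2, 40 mM KCl, 1 mM DTT, 0.01% BSA; 1 h room temperature. Residual ATP read by Kinase-Glo Plus luminescence.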
For `N#C/C(=C\c1coc2ccc(O)cc2c1=O)C(=O)Nc1nc2ccccc2s1`, the “activity change, negative = inhibition” value was -9.89%.

For the molecule `CCOC(=O)c1c(C)[nH]c2c1-c1ccccc1C(=O)C2=O`, the “activity change, negative = inhibition” value is -7.25%. Turning to `N#C/C(=C(/O)c1cc2ccccc2o1)c1nc2ccccc2s1`, the “activity change, negative = inhibition” value is -3.31%. To `O=C(NCCc1ccccc1)c1ccc2c(=O)[nH]c3c(C(=O)NCC4CCCO4)sc(=S)n3c2c1` (stereo unspecified) belongs -12.4%; to `O=C1C(C2=C(O)c3ccccc3C2=O)=Nc2ccccc21`, -6.72%; to `O=C1/C(=C\c2cc(Cl)c(O)c(Cl)c2)SC(=S)N1Cc1ccccc1`, 3.14%. To `Cc1[nH][nH]c(=O)c1C(c1ccc(-c2ccc(Cl)c(C(=O)O)c2)o1)c1c(C)[nH][nH]c1=O` belongs -6.09%; to `COc1cc(/C=C2\C(=O)ON=C2c2ccccc2)cc(Br)c1O`, -2.63%; to `Cc1ccc(C)c(CN2C(=O)CSc3ccc(C(=O)NCCN4CCOCC4)cc32)c1`, -1.65%. As for `Cc1nn(Cc2noc(C(=O)NCC3CCCO3)n2)c(C)c1Br` (stereo unspecified), the figure is -0.906%; as for `NS(=O)(=O)c1ccc(NC(=S)NNC(=O)c2ccc(Br)o2)cc1`, -1.07%.
